Rows were chosen to be rich in hits. Some 2.4% of all compounds tested hit in one or more screens of this group.
PLC-beta3 inh: human PLC-beta3 inhibitors, primary screen, biochemical, fluorescence. 1-phosphatidylinositol 4,5-bisphosphate phosphodiesterase beta-3 (Homo sapiens), Q01970. Purified PLC-beta3, fluorogenic substrate. inhibition, % at 12.2 µM. 0.18% of 370,000 active. AID 720704, 2013; in the data active = inhibition above about 11%;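 note: 0% = median of compound wells on plate and 100% = full blocker control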
UHRF1 binding: UHRF1 methylated DNA binding inhibitors, primary screen, counter-screen for MBD2 inhibitor project, biochemical, TR-FRET, human UHRF1, single concentration; 0.75% of 370,000 active; E3 ubiquitin-protein ligase UHRF1 (Homo sapiens), Q96T88; AID 687016, 2013; UHRF1 binding to methylated oligo; inhibition, % at 4.4 µM; in the data active = inhibition above about 21%;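 note: UHRF1 SRA domain binding a hemimethylated CpG hairpin DNA probe; 0% = median of test compound wells and 100% = reference inhibitor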
LEDGF integ inh: blockers of LEDGF/p75-dependent integrase strand transfer – biochemical, TR-FRET, high throughput, primary screen; inhibition, % at 3.7 µM; HIV-1 integrase (with human LEDGF/p75); TR-FRET IN-LEDGF/p75 DNA integration, Eu/Cy5; 0.64% of 370,000 active;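 active = inhibition above the screen-wide mean plus 3 SD, cut at about 13% in these data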;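 note: signal is the Cy5 over europium emission ratio at 671 and 618 nm; 0% = plate median of compound wells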
MBD2 inh: inhibitors of MBD2 binding to methylated DNA, primary screen, biochemical, TR-FRET, DNA-binding domain, human | Methyl-CpG-binding domain protein 2 (Homo sapiens), Q9UBB5 | MBD2 binding to methylated oligonucleotide | inhibition, % at 4.4 µM | 0.31% of 370,000 active | AID 686964, 2013; in the data active = inhibition above about 13%
PLCg1 inh: PLC-gamma1 enzyme inhibitors, primary screen, biochemical, fluorescence, purified enzyme | 1-phosphatidylinositol 4,5-bisphosphate phosphodiesterase gamma-1 (Homo sapiens), P19174 | fluorogenic substrate | inhibition, % at 12.2 µM | 0.84% of 370,000 active | AID 720700, 2013; in the data active = inhibition above about 9.5%
IN multimer act: HIV-1 IN multimer formation enhancers, counter-screen for LEDGF/p75 integration inhibitor project, biochemical, TR-FRET | shares compounds with LEDGF integ inh | TR-FRET HIV-1 integrase multimerization | activation, % at 7.7 µM | 17% of 2,000 active | AID 1053131, 2014; in the data active = activation above about 8.9%
TRFRET interf: TR-FRET optical interference artefacts, confirmation, artefact control for LEDGF/p75-dependent integration inhibitor project, biochemical, HIV-1 IN multimerization; shares compounds with LEDGF integ inh; TR-FRET optical interference counterscreen; inhibition, % at 7.7 µM; 2,000 tested, under 10 active;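 active = inhibition above the mean over all tested compounds plus 3 SD, which no compound reached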;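 note: 0% = integrase with antibodies and DMSO and 100% = antibodies without integrase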
LEDGF integ conf: inhibitors of HIV-1 IN-LEDGF/p75 DNA integration, confirmation, biochemical, TR-FRET | TR-FRET LEDGF/p75-dependent HIV-1 integration | inhibition, % at 3.7 µM | 36% of 2,000 active | shares compounds with LEDGF integ inh; in the data active = inhibition above about 14%
Numbers without * were called inactive; i = inactive; / = no result shown.

SMILES	PLC-beta3 inh	UHRF1 binding	LEDGF integ inh	MBD2 inh	PLCg1 inh	IN multimer act	TRFRET interf	LEDGF integ conf
COC(=O)[C@]12C[C@H](CC(=O)NCCCCc3ccccc3)C(=O)N(CCC3=CCCCC3)C1=C[C@H](C1CCCC1)O[C@@H]2C	2.8	1.0	-0.2	-3.4	0.5	/	/	/
CCOc1ccc(N(CC(=O)Nc2c(C)n(C)n(-c3ccccc3)c2=O)S(=O)(=O)c2cccs2)cc1	0.4	-1.5	3.0	-2.4	2.4	/	/	/
COc1ccccc1NC(=O)OC1CCC12CCCCC2 (stereo not drawn)	-0.3	0.7	-2.5	2.4	-2.5	/	/	/
Cc1cccc(S(=O)(=O)Nc2ccc(-c3ccc4nncn4n3)cc2)c1	-37.2	-3.2	-1.6	-1.8	-32.4	/	/	/
CC(=O)OC[C@]1(OC(C)=O)C[C@@]23CC[C@H]4[C@@](C)(CCC[C@@]4(C)C(=O)O)[C@@H]2CC[C@@H]1C3	-3.0	-3.1	0.3	-1.2	-0.6	/	/	/
COC(=O)C1CN(C2CCCC2)CCS(=O)(=O)N1Cc1ccc(Cl)cc1 (stereo not drawn)	-5.2	0.9	-3.6	0.7	0.5	/	/	/
O=C(Cc1csc(N2CCOCC2)n1)N/N=C/c1ccc(O)c(O)c1O	-13.0	4.9	55.2*	1.4	-2.9	44.1*	-156.6	60.0*
O=C1NC(=O)/C(=C\c2ccc(O)cc2O)S1	-20.2	9.8	19.9*	2.2	-10.2	48.4*	-243.5	66.2*
O=C(OC12CCCN(C1)/C(=C/c1cccc(Cl)c1)C2)c1ccco1 (stereo not drawn)	-7.5	0.1	-0.5	4.1	0.2	/	/	/
CC(C)(C)NC(=O)NC(=O)CSc1ccc(S(=O)(=O)N2CCCCC2)cn1	1.2	-0.9	20.2*	-5.7	3.3	0.8	-4.0	1.1
Cc1cc(NC(=O)CSc2nnc(-c3ccncc3)n2Cc2ccccc2)n(-c2ccccc2)n1	-3.3	2.4	70.2*	2.1	-0.7	-0.3	1.6	-4.4
Cc1ccc(CN(C)C(=O)c2cccc(S(=O)(=O)N3CCCC3)c2)cc1	-3.4	0.6	2.3	-1.5	-0.5	/	/	/
NS(=O)(=O)c1ccc2c(c1)C1C=CCC1C(C1CC=CCC1)N2 (stereo not drawn)	-83.2	1.7	21.4*	4.8	-73.8	1.6	-8.2	3.5
Brc1ccc(-c2nn3c(-c4ccco4)nnc3s2)o1	-38.0	22.1*	14.8*	5.9	-21.3	9.3*	-47.0	29.8*
CC(CC(=O)O)Nc1ccccc1O (stereo not drawn)	-7.2	7.2	35.0*	-0.3	-0.9	6.2	-22.1	2.8
C=CCn1c(C)cc(-c2csc(NC(=O)C3=COCCO3)n2)c1C	-40.8	0.4	51.2*	-1.6	-32.9	2.1	-7.4	3.3
CCN(CC)c1ccc(N=Cc2cc(Br)ccc2O)cc1	-9.3	-4.1	24.3*	-7.3	-4.7	6.4	-23.0	7.1
COc1ccc(S(=O)(=O)Nc2ccc3c(c2)C(=O)N([C@@H](C)CO)C[C@H](C)[C@H](CN(C)S(=O)(=O)c2ccc(F)cc2)O3)cc1	4.5	0.8	-0.3	-0.9	-0.6	/	/	/
CCNC(=O)COC(=O)c1cc(-c2ccco2)nc2ccccc12	i	8.3	13.5*	4.8	i	7.3	-36.7	28.7*
COC(=O)/C(C#N)=C/c1ccc(OC(=O)c2ccccn2)cc1	-2.3	1.3	14.3*	0.1	-0.2	0.5	-2.3	-0.4
NC(c1csc(Nc2ccc(C(F)(F)F)cn2)n1)C1CCCCC1 (stereo not drawn)	-5.7	-3.0	17.9*	-2.4	2.7	0.3	-1.1	-4.0
